The supplement of paper PMC11732987, “Enantioselective OTUD7B fragment discovery through chemoproteomics screening and high-throughput optimisation” (Communications Chemistry, 2025)

Columns and labels:
Assay in all cases: log2 ratio of Biotin-Ahx-Ub-VS probe labelling (fragment/DMSO); higher = less target engagement (more negative = stronger competition), active = hit call of the paper (q ≤ 0.05, log2 ratio ≤ -1)
Settings in all cases: compound concentration: 200 uM; treatment time: 3 h
[1] = target: T1, USP19 (UniProt O94966)
T1 sequence (whole entry): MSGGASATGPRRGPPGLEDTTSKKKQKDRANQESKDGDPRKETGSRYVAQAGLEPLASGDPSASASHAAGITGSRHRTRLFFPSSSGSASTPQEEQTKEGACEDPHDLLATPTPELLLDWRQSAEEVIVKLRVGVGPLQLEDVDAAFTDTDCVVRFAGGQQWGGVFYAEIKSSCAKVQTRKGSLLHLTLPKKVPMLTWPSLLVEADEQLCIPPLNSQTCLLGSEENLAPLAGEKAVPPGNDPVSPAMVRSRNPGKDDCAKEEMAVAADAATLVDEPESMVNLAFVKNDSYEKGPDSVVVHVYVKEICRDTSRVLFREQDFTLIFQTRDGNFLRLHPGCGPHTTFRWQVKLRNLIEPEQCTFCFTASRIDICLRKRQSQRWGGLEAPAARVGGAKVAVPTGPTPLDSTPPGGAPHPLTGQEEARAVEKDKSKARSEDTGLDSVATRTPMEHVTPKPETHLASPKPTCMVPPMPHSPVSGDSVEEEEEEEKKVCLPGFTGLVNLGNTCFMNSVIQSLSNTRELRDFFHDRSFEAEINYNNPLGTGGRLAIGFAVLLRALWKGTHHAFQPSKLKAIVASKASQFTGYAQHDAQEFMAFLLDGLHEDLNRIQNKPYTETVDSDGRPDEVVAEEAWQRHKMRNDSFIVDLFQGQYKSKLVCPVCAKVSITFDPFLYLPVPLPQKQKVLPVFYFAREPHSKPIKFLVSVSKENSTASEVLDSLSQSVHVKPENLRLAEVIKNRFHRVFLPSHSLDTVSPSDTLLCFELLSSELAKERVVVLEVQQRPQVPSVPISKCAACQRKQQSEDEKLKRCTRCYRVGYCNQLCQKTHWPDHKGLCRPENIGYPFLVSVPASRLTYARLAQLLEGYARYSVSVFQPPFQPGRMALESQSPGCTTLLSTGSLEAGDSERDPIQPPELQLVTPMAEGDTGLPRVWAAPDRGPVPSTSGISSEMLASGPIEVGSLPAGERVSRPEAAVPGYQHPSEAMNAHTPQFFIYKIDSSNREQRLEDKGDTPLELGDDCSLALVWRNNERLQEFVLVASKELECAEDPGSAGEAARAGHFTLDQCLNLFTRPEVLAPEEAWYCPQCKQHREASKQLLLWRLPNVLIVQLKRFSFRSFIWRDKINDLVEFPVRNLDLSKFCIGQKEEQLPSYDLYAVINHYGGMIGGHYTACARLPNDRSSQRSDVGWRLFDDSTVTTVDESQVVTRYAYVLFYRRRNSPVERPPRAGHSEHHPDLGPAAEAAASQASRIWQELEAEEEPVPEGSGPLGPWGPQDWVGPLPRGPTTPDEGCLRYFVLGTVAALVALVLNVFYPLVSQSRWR
Procedure, shortened: (§1)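 Fragment (200 µM) or vehicle was incubated for 3 h with triplicate HEK293T lysate samples of 495 µg, which were then treated with Biotin-Ahx-Ub-VS at 0.5 µM final for 1 h. Labelled DUBs were enriched on NeutrAvidin, digested with LysC and trypsin, and analysed by diaPASEF LC-MS/MS. Values are average log2 fragment/vehicle ratios from an unpaired t-test on global-median-normalised Spectronaut label-free quantities, using proteins with ≥2 unique peptides.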

[2] = target: T2, USP22 (UniProt Q9UPT9)
T2 sequence (whole entry): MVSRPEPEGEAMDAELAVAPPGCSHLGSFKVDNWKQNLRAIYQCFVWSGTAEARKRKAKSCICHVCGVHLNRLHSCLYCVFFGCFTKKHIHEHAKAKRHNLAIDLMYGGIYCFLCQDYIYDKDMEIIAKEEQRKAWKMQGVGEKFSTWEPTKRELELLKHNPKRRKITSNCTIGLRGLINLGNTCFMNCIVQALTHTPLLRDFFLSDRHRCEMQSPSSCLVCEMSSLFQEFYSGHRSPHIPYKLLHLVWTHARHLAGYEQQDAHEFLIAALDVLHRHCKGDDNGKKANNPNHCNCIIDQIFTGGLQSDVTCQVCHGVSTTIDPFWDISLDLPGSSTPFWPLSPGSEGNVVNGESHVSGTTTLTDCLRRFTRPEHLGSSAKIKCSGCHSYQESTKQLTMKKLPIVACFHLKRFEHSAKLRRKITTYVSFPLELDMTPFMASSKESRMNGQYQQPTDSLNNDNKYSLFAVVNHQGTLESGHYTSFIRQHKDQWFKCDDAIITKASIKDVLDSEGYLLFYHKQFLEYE
Procedure, shortened: as §1

[3] = target: USP24 (UniProt Q9UPU5)
Chain of USP24 (Q9UPU5 whole entry): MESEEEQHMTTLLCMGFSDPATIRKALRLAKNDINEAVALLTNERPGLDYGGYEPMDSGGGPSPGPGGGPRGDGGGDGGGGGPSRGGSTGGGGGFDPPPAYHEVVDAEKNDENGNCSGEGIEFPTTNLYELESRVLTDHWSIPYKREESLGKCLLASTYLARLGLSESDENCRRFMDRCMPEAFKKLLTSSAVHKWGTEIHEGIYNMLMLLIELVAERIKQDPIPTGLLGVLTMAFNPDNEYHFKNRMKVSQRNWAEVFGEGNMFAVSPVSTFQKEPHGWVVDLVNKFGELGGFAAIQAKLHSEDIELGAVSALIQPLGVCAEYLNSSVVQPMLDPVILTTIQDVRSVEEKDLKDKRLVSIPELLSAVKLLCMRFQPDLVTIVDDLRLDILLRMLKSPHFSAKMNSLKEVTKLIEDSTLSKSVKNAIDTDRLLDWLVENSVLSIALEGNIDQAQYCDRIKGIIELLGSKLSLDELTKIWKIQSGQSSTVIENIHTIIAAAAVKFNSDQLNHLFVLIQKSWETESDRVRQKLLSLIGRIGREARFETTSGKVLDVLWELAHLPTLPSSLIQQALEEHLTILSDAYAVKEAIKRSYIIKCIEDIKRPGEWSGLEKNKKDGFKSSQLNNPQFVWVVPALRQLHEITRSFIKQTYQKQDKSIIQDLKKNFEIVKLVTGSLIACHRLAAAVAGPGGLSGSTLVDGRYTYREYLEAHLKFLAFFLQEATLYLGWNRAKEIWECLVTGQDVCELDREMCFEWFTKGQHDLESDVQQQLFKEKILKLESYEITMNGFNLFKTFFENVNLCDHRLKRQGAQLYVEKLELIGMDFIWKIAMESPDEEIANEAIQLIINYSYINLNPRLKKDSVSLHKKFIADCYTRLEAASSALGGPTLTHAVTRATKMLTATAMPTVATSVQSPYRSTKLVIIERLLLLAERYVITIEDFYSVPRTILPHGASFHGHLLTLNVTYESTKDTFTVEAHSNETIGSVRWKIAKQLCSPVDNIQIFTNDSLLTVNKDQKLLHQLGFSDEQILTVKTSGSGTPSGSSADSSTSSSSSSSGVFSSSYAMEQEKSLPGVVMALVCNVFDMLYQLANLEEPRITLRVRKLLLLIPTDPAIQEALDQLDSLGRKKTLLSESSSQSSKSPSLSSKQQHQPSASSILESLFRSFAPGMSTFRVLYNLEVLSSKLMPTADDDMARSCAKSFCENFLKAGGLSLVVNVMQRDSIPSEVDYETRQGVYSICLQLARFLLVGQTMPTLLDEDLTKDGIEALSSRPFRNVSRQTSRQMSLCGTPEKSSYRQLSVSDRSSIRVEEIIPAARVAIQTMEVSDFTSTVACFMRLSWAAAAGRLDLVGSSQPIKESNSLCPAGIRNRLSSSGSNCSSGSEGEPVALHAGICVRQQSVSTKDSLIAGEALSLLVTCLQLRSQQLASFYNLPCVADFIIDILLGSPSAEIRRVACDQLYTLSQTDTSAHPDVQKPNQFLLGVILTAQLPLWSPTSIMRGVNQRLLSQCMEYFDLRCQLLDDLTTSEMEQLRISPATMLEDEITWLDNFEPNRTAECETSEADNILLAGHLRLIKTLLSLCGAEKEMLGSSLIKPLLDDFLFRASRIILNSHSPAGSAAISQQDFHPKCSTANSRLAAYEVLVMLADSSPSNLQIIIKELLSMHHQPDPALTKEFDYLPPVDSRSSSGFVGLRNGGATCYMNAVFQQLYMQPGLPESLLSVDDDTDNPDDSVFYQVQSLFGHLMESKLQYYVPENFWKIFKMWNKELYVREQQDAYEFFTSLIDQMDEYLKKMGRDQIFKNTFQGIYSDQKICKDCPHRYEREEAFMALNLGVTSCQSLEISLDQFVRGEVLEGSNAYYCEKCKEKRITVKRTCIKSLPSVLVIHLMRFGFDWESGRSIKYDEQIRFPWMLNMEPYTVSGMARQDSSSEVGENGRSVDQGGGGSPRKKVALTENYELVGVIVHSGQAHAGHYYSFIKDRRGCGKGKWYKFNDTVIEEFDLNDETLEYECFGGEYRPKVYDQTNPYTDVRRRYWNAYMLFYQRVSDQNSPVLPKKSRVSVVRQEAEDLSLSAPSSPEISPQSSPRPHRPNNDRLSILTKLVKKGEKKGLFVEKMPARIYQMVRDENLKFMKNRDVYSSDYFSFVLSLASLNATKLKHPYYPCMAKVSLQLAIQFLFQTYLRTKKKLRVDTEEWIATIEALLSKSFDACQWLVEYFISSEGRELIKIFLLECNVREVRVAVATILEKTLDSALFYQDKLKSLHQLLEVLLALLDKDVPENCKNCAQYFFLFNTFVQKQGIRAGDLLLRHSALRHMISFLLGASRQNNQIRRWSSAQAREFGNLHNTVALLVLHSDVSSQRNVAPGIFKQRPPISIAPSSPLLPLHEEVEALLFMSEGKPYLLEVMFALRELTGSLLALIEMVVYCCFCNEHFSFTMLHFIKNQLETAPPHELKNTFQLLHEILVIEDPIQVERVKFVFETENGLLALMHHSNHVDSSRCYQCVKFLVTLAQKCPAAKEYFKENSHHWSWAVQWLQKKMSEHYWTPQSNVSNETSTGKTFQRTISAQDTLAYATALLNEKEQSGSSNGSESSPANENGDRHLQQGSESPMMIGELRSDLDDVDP
Procedure, shortened: as §1

[4] = target: T3, USP25 (UniProt Q9UHP3)
T3 sequence (whole entry): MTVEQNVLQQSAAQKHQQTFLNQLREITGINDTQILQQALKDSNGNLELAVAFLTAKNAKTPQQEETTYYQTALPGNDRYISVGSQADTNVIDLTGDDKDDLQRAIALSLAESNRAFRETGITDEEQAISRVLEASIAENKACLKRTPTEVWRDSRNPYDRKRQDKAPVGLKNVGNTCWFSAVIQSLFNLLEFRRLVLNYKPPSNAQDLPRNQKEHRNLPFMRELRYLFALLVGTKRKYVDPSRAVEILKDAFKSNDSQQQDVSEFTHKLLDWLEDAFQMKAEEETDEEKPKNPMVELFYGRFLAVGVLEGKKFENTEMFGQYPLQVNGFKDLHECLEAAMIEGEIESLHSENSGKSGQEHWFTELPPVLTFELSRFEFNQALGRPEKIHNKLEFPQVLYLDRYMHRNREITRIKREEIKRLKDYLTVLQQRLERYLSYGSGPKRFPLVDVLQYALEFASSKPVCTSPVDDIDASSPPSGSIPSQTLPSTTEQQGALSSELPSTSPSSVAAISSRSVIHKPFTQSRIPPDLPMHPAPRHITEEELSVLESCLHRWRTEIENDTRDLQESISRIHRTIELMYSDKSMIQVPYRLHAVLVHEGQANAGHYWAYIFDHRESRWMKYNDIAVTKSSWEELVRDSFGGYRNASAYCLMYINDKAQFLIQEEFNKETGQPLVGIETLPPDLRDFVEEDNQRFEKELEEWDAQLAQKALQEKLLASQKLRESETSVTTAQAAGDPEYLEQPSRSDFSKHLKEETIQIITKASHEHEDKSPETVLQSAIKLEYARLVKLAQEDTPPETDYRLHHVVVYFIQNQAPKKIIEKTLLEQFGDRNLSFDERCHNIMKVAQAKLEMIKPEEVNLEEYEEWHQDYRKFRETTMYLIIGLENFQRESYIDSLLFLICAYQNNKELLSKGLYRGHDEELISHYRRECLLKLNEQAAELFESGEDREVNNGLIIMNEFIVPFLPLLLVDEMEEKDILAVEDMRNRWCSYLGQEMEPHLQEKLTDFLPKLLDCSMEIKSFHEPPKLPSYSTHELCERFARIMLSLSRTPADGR
Procedure, shortened: as §1

[5] = target: T4, USP28 (UniProt Q96RU2)
T4 sequence (whole entry): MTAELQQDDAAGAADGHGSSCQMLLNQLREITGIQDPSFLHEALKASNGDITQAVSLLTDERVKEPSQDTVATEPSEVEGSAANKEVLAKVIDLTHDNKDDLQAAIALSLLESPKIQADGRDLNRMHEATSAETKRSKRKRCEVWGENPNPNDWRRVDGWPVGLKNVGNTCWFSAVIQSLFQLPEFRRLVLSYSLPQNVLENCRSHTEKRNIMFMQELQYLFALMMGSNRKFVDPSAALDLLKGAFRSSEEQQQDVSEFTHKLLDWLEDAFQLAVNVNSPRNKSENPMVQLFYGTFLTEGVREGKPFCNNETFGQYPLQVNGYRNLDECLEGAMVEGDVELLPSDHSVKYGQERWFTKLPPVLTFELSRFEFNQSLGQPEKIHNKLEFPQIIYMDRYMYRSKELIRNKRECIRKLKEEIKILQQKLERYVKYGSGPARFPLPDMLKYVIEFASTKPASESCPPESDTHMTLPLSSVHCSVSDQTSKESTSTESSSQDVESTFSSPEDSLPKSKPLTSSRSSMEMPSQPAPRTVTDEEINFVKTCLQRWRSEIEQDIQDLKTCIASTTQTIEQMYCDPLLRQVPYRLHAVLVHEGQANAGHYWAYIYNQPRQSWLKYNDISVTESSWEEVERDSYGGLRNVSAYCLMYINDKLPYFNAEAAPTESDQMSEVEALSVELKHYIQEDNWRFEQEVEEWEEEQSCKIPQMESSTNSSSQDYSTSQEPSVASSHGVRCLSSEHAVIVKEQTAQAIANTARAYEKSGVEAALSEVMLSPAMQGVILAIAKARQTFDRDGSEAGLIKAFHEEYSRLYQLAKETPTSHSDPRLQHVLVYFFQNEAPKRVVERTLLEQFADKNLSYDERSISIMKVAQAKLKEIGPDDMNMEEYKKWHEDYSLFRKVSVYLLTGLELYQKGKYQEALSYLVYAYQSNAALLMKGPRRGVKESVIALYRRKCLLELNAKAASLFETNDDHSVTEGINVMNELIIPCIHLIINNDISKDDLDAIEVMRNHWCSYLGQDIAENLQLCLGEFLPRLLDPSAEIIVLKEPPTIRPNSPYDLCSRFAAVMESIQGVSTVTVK
Procedure, shortened: as §1

Measured: log2 ratio of Biotin-Ahx-Ub-VS probe labelling

O=C(CCl)NC1CCC(C(F)(F)F)CC1 (stereo not given)
inactive: [1] -0.155 | [2] 0.067 | [3] -0.771 | [4] -0.322 | [5] -0.705
